PubChem BioAssay (NCATS)
Active and inactive are the calls of the source. Entries that show only a call come without a potency. Calls come from the whole dose curve; as a rule, active = well fitted curve in the direction sought with a large enough effect; inconclusive = small, poorly fitted or top-dose-only effect, or another doubt; inactive = no such curve, though single readings can be large or run the other way. Peptide text beside a SMILES is read from it. * marks the point of attachment. Hexanoyl = CCCCCC(=O)*

Molecular target: Luciferin 4-monooxygenase (Photinus pyralis) (UniProt P08659)
Sequence (P08659 whole entry, looked up): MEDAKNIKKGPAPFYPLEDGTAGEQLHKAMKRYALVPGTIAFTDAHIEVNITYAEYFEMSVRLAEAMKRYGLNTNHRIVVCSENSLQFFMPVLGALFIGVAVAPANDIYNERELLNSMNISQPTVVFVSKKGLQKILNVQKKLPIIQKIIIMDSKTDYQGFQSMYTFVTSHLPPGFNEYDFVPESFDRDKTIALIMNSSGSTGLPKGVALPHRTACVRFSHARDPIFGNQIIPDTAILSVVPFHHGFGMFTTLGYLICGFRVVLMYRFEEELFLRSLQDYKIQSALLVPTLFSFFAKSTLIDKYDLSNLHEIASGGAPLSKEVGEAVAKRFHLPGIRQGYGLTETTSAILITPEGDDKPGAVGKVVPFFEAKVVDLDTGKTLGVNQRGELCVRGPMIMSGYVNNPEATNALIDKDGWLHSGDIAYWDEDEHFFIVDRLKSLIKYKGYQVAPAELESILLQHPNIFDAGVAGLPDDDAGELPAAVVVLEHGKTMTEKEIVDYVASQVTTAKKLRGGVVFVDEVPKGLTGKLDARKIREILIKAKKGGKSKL
Experiment: Firefly luciferase counterscreen qHTS: Assay Interference Panel against the NCATS CANVASS Library (AID 1347363)
Settings: purified firefly luciferase, luminescence inhibition, 5 min; series mostly up to 57.5 µM
Text: Natural products and their derivatives continue to be wellsprings of nascent therapeutic potential. However, many laboratories have limited resources for biological evaluation, leaving their previously isolated or synthesized compounds largely or completely untested. To address this issue, the Canvass library of natural products was assembled (https://tripod.nih.gov/canvass), in collaboration with academic and industry researchers, for quantitative high-throughput screening (qHTS) across a diverse set of cell-based and biochemical assays. The pure (>85% purity by liquid chromatography/mass spectrometry [LC/MS]) Canvass library of 346 natural products were submitted by 45 academic laboratories and companies around the world. We collected pure natural products to circumvent deconvolution and structure elucidation due to time and resource limitations. The library was formatted into 1536-well plates and evaluated in 50 qHTS (in an 11-pnt concentration series) bioassays with broad scope of disease-relevant mechanisms. The resulting data set from 50 different assays was then systematically analyzed to identify overall trends and specific natural products with interesting biological activities. Reported herein are the results of each individual qHTS and their corresponding assay protocol. This assay determines potential interactions with a common luminescent coupling enzyme, P. pyralis (firefly) luciferase, to identify possible false positives in future assays. The assay measures the relative levels of luminescence, to identify compounds that inhibit the activity of luciferase. National Center for Advancing Translational Sciences (NCATS), Rockville, MD National Institute of Health (NIH), Bethesda, Maryland
Luciferase Interference counterscreen protocol 1. In a 1536 well, black solid bottom, medium binding plates (Corning 7494), 3 uL of (1x) 50 mM Tris Acetate substrate solution containing 13.3 mM Mg-Acetate, 0.013 mM D-Luciferin, 0.013 mM ATP, 0.013% Tween-20, 0.067% BSA was dispensed into columns 1 to 48, rows 1 to 32 using the Bioraptr dispenser. 2. Compounds were pin transferred (~23 nL volume) via Wako Pin-tool (Wako Automation, Richmond VA) equipped with a 1536 pin head. The assay plates were treated with compounds in a concentration series with a final concentration range of 0.2 nM to 128 uM. 3. PTC124 was used as a control (25 uM, n = 32, column 2, row 1-32) at a final concentration of 142.9 nM and was pin transferred via Wako Pin-tool equipped with a 1536 pin head. 4. The assay plates were incubated in the dark for 15 minutes at room temperature. 5. One microliter of 4x detection reagent (0.04 ug/mL P. pyralis luciferase in 50 mM Tris-Acetate) was then added to the assay plates (column 2-48, rows 1-32) for a final assay volume of 4 uL. While 50 mM Tris-Acetate normalizing control was added to column 1, rows 1-32. 6. The assay plates were further incubated in the dark for 5 minutes at room temperature. 7. Luminescence signal was acquired via the ViewLux plate reader (PerkinElmer) using a clear emission filter and a 2 second exposure, 2x binning settings.

Compound | Potency
COc1c(O)cc2c(c1O)C(=O)c1c(coc1C)C2=O | inactive
CC1=C2CC[C@]3(C)[C@H](CC=C4[C@@H]5CC(C)(C)CC[C@@H]5C(=O)[C@H](O)[C@]43C)[C@@]2(C)C=C(O)C1=O | inactive
CC(C)=CCC/C(C)=C/Cc1cc([C@@H]2CC(=O)c3c(cc(O)c(CC=C(C)C)c3O)O2)ccc1O | inactive
C[C@@]12CCC[C@@](C)(C(=O)O)[C@H]1CC[C@@]13C[C@@H](CC[C@H]12)[C@](C)(O)C3 | inactive
O=C1c2c(O)cc(O)cc2OC(c2ccc(O)cc2)C1O (stereo not given) | inactive
CO[C@H]1/C=C/CCCCC(=O)O[C@@H](/C(C)=C/[C@H](C)C(=O)C[C@H](O)CC2CC(=O)NC(=O)C2)[C@@H](C)C1 | inactive
C/C=C/C1C=CC2CC(C)CC(C)C2C1C(=O)CC(=O)NC(CO)C/C=C/CCCCC (stereo not given) | inactive
C[C@H](c1cnc(N)[nH]1)c1ccc(O)c2[nH]cc(-c3cnc(-c4c[nH]c5ccccc45)c(=O)[nH]3)c12 | inactive
O=C1CCC(=O)N(O)CCCCCNC(=O)CCC(=O)N(O)CCCCCNC(=O)CCC(=O)N(O)CCCCCN1 | inactive
COC12OC1(C13OC1(OC)C(=O)c1cc4cc(C)oc(=O)c4c(O)c1C3O)C(O)c1c(cc3cc(C)oc(=O)c3c1O)C2=O (stereo not given) | inactive
CC(C)=CCCC(C)(O)[C@H]1CC=C(C)C(O)C1 (stereo not given in full) | inactive
CN1C(=O)C(=O)N2C(=C[C@]3(c4c[nH]c5ccccc45)c4ccccc4N[C@H]23)C1=O | inactive
C=C1CC[C@@H](O[C@H]2C[C@@](O)([C@H](C)NC(=O)c3[nH]c(C)c(Cl)c3Cl)[C@H](O)[C@@H](C)O2)[C@@H]2C=C[C@H](C)C(/C(O)=C3/C(=O)[C@H](C(C)C)N([C@@H]4O[C@H](C)[C@H](OC(N)=O)[C@H](OC(C)=O)[C@@H]4OC)C3=O)[C@@H]12 (stereo not given in full) | inactive
CC(=O)Oc1cc2c(c(OC(C)=O)c1C1CCc3cc(Cl)c(Cl)n31)C(=O)n1c-2cc(Cl)c1Cl (stereo not given) | inactive
CC(C)[C@@H]1CC(=O)c2coc3c2[C@H]1C[C@@H](C)C3=O | inactive
C/C(=C\[C@H](C)C(=O)C[C@H](O)CC1CC(=O)NC(=O)C1)[C@@H]1OC(=O)CCCC/C=C/[C@@H](O)C[C@@H]1C | inactive
COc1ccc([C@@H]2c3cc4c(cc3C(=O)C(C)C2C)OCO4)cc1OC (stereo not given in full) | inactive
C/C(=C\[C@@H](C)CC/C=C/CC/C=C/C(=O)O)[C@H](O)[C@H](C)C(=O)CCCC1CC(=O)NC(=O)C1 | inactive
CN1CC[C@@]23c4ccccc4N[C@@H]1[C@@]21CCN(C)[C@@H]3Nc2ccccc21 | inactive
C=C[C@](Cl)(CBr)CCC=C(C)C | inactive

Compound | Potency
COc1cc2c(cc1OC)[C@@H](c1ccc3c(c1)OCO3)C(C)[C@@H](C)C2=O (stereo not given in full) | inactive
CC1(C)CC[C@]2(CO)CC[C@]3(C)C(=CCC4[C@@]5(C)CC[C@H](O)C(C)(C)C5CC[C@]43C)C2C1 (stereo not given in full) | inactive
CCC(=O)CCCCC[C@@H]1NC(=O)[C@H]2CCCCN2C(=O)[C@H](C(C)C)NC(=O)[C@H](Cc2cn(OC)c3ccccc23)NC1=O | inactive
C=C(C)CC[C@H](Cc1c(O)cc(O)c2c1O[C@H](c1ccc(O)cc1)CC2=O)C(=C)C | inactive
O=C1CC2OCC=C3CN4C5CC3C2[C@@H]2N1c1ccccc1[C@]52C[C@@H]4C1=C[C@H]2C3CC4N(CC[C@@]45c4ccccc4N(C1=O)[C@@H]25)C/C3=C/CO (stereo not given in full) | inactive
CO/C=C/C(=O)c1cc2cnc3c(N)cc(=NC(=O)C(C)C)c([nH]1)c23 | inactive
CN1CC[C@@]2([C@@]34CCN(C)[C@@H]3Nc3ccccc34)c3ccccc3N[C@@H]12 | inactive
C[C@@]12CCC[C@@](C)(C(=O)OP(=O)(O)OC[C@H]3O[C@@H](n4cnc5c(N)ncnc54)[C@H](O)[C@@H]3O)[C@H]1C[C@@H](O)[C@@]13C[C@@H](CC[C@@H]21)[C@](C)(O)C3 | inactive
C/C1=C/[C@@H](C)[C@H](O)[C@@H](O)/C=C/CC/C=C/C(=O)O[C@@H]1[C@H](C)C(=O)CCCC1CC(=O)NC(=O)C1 | inactive
Oc1ccc(C2Oc3cc(O)c4c(c3[C@@H]2c2cc(O)cc(O)c2)[C@H]2C(c3ccc(O)cc3)c3c(O)cc5c(c3[C@H]2C4c2ccc(O)cc2)[C@H](c2cc(O)cc(O)c2)C(c2ccc(O)cc2)O5)cc1 (stereo not given in full) | inactive
O=Cc1ccc2n1C[C@]1(C[C@H](O)[C@@H](CO)O1)OC2 | inactive
COC1C(C)OC(OCC23C[C@@H]4[C@H](C)CC[C@H]4C4(C=O)CC2C=C(C(C)C)C34C(=O)O)[C@@H](O)[C@H]1O (stereo not given in full) | inactive
CC(CCC[C@]1(C)C(=O)C=C[C@@]23C[C@]4(C)O[C@@H](C[C@@H]4[C@H]2O)C31)C(=O)O (stereo not given in full) | inactive
CO[C@@H](C[C@@H](C)[C@@H](O)/C=C/C=C/CNC(=O)C(C)(C)[C@H](O)\C(C)=C/C=C\C=C\Cc1cnco1)[C@]1(O)[C@@H](C)C(=O)N(C)[C@@]12COC2=O | inactive
CO[C@H]1[C@@H](OC(=O)/C(C)=C\[C@@H]2O[C@@H]2[C@H]2O[C@H]2C)[C@H](O)[C@H](OCC23C[C@@H]4[C@H](C)CC[C@H]4C4(C=O)CC2C=C(C(C)C)C34C(=O)O)O[C@@H]1C (stereo not given in full) | inactive
CN1CC[C@]23c4ccccc4N[C@H]1[C@]21CCN(C)[C@H]3Nc2ccccc21 | inactive
COC(=O)[C@]1([C@H]2CCC(=O)O2)CC(=O)c2c(O)cc(C)cc2O1 | inactive
CC[C@H]1[C@@H](C)[C@@H](c2cc(OC)c(OC)cc2OC)[C@H](C)[C@@H](c2cc(OC)c(OC)cc2OC)[C@@]12C=C(OC)C(=O)C=C2OC | inactive
C[C@]12CC[C@]3(C1)[C@H](CC2=O)C[C@@H](OC(=O)c1ccccc1)[C@H]1[C@](C)(C(=O)O)CCC[C@@]13C | inactive
CCCCCC(=O)N[C@@H](CC(C)C)C(=O)N[C@H](C=O)CCC(=O)O (Hexanoyl-Leu-Glu-aldehyde) | inactive
